Test results taken from PubChem BioAssay AID1508600 (Functional Genomics Laboratory (NCATS/FGL), 2020).
The campaign covered roughly 53,000 sequences. About 3,700 (7%) were called active. Many of the other results were omitted from the sample, so actives are more common in it than they were. Unmarked numbers belong to inactive results.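 The calls were made as follows: active = gene knockdowns whose robust z-score for IL-1 alpha signal is at least 2 or at most -2, so actives lie on both sides; inactive = the rest.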

Assay: Components of the Cytosolic LPS Sensing Pathway: Gene Identification via Genome-wide siRNA Screen;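 also: robust z of the log signal after scaling to non-targeting control siRNA wells of the plate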
Conditions: RAW264.7 macrophages, IL-1a HTRF, actives lie on both sides, screened at 100 nM (by protocol), cells primed 5 h with Pam3CSK4 first
Procedure, shortened: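 RAW264.7; siRNA 100 nM final, RNAiMAX, 48h 37 degrees C; Pam3CSK4 5 h; LipidA + TransIT-TKO 24 h; IL-1a HTRF; CellTiter-Glo viability; robust z vs negative-control median.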

Sequence | z-score
GGGUAACAUGAAAGUGAUCTT against Mybbp1a | -0.972
ACUAGACUGAACUACCUGATT against Aim2 | 0.137
GGAGCCCUGUGUCUUGAGUTT against Ccl19 | -0.39
GCUGGUACAAGGUGUUUGATT against Pqbp1 | 0.825
GGUUUUAGGAUCCUAGAAGTT against Ap1s1 | 0.957
GAAGCAGAACUUGAGCAAGTT against Phgdh | 2.07 (active)
GCCACUACUAAUAGCAUGUTT against 5330438I03Rik | -1.68
CGUUUUCAGAGAUGUGCGCTT against Cmtm5 | -1
GGCCUAUAAUUUCUUUACGTT against Cc2d2a | -0.823
GCAUGAGAGGUUUCAGUAUTT against Rnf150 | 0.454
GGUUUACUUCCCAUACCUGTT against Pold1 | 0.701
GGGCUGAUGUGGGCUAAAUTT against Tmem38a | 2.47 (active)
GGGACUUUGAUUUUGAGAGTT against Ppp1r3f | -1.58
GUUACUACAACAGCUACUATT against Krtap19-4 | -2.37 (active)
CCAUUGGUUUUGAGGAUAUTT against Pomp | -1.18
CGGUGGUCACUGUGAAAUGTT against Nr1h5 | 0.0152
GGUCCAGAUCAGUUGACAGTT against Srsf5 | 0.812
CGGUGAUAACAGACAUUAATT against Aldh8a1 | -0.561
GAAAAGAGUUUCCACGAGATT against Il19 | 0.0645
GGUGCAAUCAGGUAUUUCATT against Olfr917 | -2.26 (active)
GGGUAACAUGAAGAUCAAUTT against Rnf19a | 0.488
GGAGAUAACAGAUCUGUUUTT against Fam114a2 | -0.843
CCGUUACCUUUUAAGCCUGTT against Socs6 | -1.2

Sequence | z-score
GGUCAAUGUGAUUGAGGAUTT against Acap1 | 0.869
GGCAUCUUUUGAAACAAUATT against Ubxn8 | -1.04
CCUAUAAGUGAACUGUGAUTT against Aig1 | -0.71
GGCUGUUUCUGUCAUGGUUTT against Nup133 | 0.383
GCGAUGAUGAAAGCUCAGUTT against Atad1 | -2.36 (active)
GGCUUCUAAGCAUACUCAGTT against Iqsec1 | -0.257
GGAUGUGAUUGAUAUUGAATT against Cul7 | 1.63
GGAAACUACAAAUUUGGCATT against Krtap6-2 | 0.195
CGAUAUCUUACUUCUUUUGTT against E030011O05Rik | 0.952
GGUCAUUUGUUUUCAGGGATT against Tfdp2 | 3.07 (active)
GGACGUGCUCAAGUUCAUCTT against Ift172 | 0.519
GGAGCAUCACUCUUAACAUTT against Krt71 | 1.58
GCCAACAUGUAUCAAAGCUTT against Rpgr | -1.11
GCUAGUUAAUGGUAACAUATT against Sult1d1 | -1.68
GGAGUGCAUGACUCAGCUUTT against Olfr926 | -1.54
UCUCCUACCUAUGCACAUATT against Panx2 | -0.925
CCUCGAACCAAGAUGUUCATT against Pdzrn3 | 0.851
CGAUGCUGUGGAACUGCACTT against Ptgfrn | 0.417
GGGACAUUUCUAUUAGAAUTT against Snx24 | -0.95
GCACCAAUAUUAGGCUGACTT against Noct | 1.73
GGGCAAGCCACUCAUGUUGTT against Me2 | -0.997
GGGACUCUUCACUUGAAAUTT against Ccl3 | -3.8e-05
GCGAACUUUUACAUUUCGATT against Gmpr | 0.272

Sequence | z-score
GGAACUGCUUACGAAAUACTT against Lama4 | -2.33 (active)
CCCUCAACUUUCAGAUCAGTT against Naa10 | 2.81 (active)
GGUAGAUGAUGAAAAACAATT against Erich3 | -2.02 (active)
GCAAGAACAUUAUGAAAGUTT against Epb41 | 0.905
GGAAGCACUUCUGCUUUCUTT against Azin2 | -0.0234
GGGAAUUCUAUUCAACACUTT against Rps6ka5 | -0.478
CGAAUUAUGGCACCGUCAATT against P2rx7 | -0.647
GCACUGAACUUUGUCGAUUTT against Fam122a | 0.325
GGACUUCACAUUCUUGAGATT against A130010J15Rik | -0.232
GGGUAUAUAAGCAGCACCATT against Rdh9 | 0.736
GCCAUCGCUAACUUACGGATT against Gdpd5 | -1.81
CCCUCCUCAGUAUUGUACUTT against Dtx2 | 2.51 (active)
GGACAAAGAAUCCAAAAUATT against Etv6 | 2.25 (active)
GGCACGUCUGGACAACAUCTT against Cd22 | -0.707
CGCAGAGUUAAUUUCUUGUTT against Rchy1 | 0.995
GGCAACAGUGCAUUCAAGUTT against Nptx2 | 3.39 (active)
GCAUGAAUUGUGGAAGAGATT against Csnk1a1 | 2.71 (active)
GCGGUGUGCUGGAUAAUUCTT against Vit | -1.63
GGCUGCUUUACUGAAGUAATT against C2cd6 | 1.29
GCCUCAGUUAUUUAAUGAATT against Mpp3 | -0.414
GGAGAGGGUCUUAGUCAGATT against Wasf1 | 0.802
GCCACAUGGUUAAUAAGAGTT against Postn | -1.5
GGAACCUAGAGAAAAAGAATT against Iyd | -1.18
